# Results from the supplement of paper PMC6555819.
# How the values were obtained:
# Assay in all cases: PBM binding z-score (relative to random genomic background probes); higher = stronger binding; sequences stand for … in GC…GCGATTGACAGCGTAGAATGAAGG
# [1] = tested on: RARb homodimer (NR concentration 270 nM)
# Outline: (§1)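 Ligand-free nuclear receptor dimers were applied to custom Agilent 4×180K protein-binding microarrays whose double-stranded probes carried direct-repeat seeds, single-nucleotide variants, half-site ablations and random human genomic background sequences in 34-nt variable regions. Incubation lasted 1 h. Binding z-scores were computed against the random background probes from regression-normalized fluorescence.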
# [2] = tested on: RARg:RXRa (NR concentration 270 nM, RXRa partner concentration 90 nM)
# Outline: as §1
# [3] = tested on: RARg homodimer (NR concentration 270 nM)
# Outline: as §1
# [4] = tested on: RXRa DBDmut IVT, anti-RXR (DBD mutation: RXRa K156A/R161A, NR concentration 90 nM)
# Outline: as §1
# [5] = tested on: RXRa homodimer (NR concentration 180 nM)
# Outline: as §1
# [6] = tested on: THRa:RXRa (NR concentration 90 nM, RXRa partner concentration 90 nM)
# Outline: as §1
# [7] = tested on: THRa homodimer (NR concentration 90 nM)
# Outline: as §1
# [8] = tested on: VDR:RXRa (NR concentration 270 nM, RXRa partner concentration 90 nM)
# Outline: as §1
# [9] = tested on: VDR homodimer (NR concentration 270 nM)
# Outline: as §1
Sequence,PBM binding z-score [1],PBM binding z-score [2],PBM binding z-score [3],PBM binding z-score [4],PBM binding z-score [5],PBM binding z-score [6],PBM binding z-score [7],PBM binding z-score [8],PBM binding z-score [9]
ATCGAAAGGACGAAGGTGAGTATACCCACCCGAA,0.646,1.11,1.26,-0.397,0.555,0.23,-0.316,-0.276,-0.271
ACTCGGAGGACAAAGGTCAGAGTTACGCCAGTGA,4.32,5.86,4.91,1.63,4.97,3.59,0.845,3.42,0.984
TCTTGTAGATCAAGCAGGTTAAGCAAGCCTGAGT,0.0597,-0.0759,-0.399,0.344,0.228,0.275,-0.299,0.328,-0.175
AGAACGAGGGCAATGAGTTGACAGCACGGGTGGC,1.2,1.33,1.73,1.54,1.02,1.19,-0.211,5.03,2.89
GCTTACGGGTCAAAGCTTATAGCATGAATAGAAT,2.29,4.92,4.8,2.48,5.91,2.12,-0.718,3.36,0.809
CGATCGAGGGCATGAGTTGATAGCAAATGCCGAT,0.615,1.06,1.18,1.75,0.725,1.04,-0.645,0.973,1.5
GATACAGGGTCATGGCCAGAGTACGCGTATTGAT,3.44,5.62,5.09,2.44,6.72,3.78,0.968,4.83,2.77
TCTTGTAAATCAAAGGTTAAGAAAGCCGAAGCCT,1.35,1.39,0.692,0.749,2.24,0.996,-0.284,1.07,-0.116
CCAGACAGGCGAAAGGTAACTCAGTCTGGTACGC,-0.261,0.0389,-0.491,-0.267,0.25,-0.18,-0.896,-0.255,-0.57
CCAACTAGGTCACAGAGGTCAAAGTCCGTGCGTA,5.91,7.44,8.06,3.39,7.77,4.66,3.24,7.88,6.85
TCATATAGGTAAAAGGTGAGAGTCGGTGTGGTAA,1.5,1.39,0.67,1.49,2.55,1.26,0.546,1.29,0.255
CGTCCAAGGTCAAAGGTTAGTGAAGAGATGACGG,4.34,7.04,6.48,3.99,8.4,4.33,2.53,5.39,3.02
CCTAGCAGGCCAATCTGGGTCACTAAAGGCTTGA,2.01,0.915,1.17,0.23,0.402,3.4,0.446,0.366,0.000244
CGAACTAGGTCATTGACAGGACACTGAATAGTAA,2.8,4.6,3.84,2.58,2.46,3.03,1.06,2.52,1.18
CGAACTAGGTCATTGACACGACAGTGAATAGTAA,2.5,3.57,4.22,2.37,2.52,2.53,0.751,2.01,1.15
CTCGAAAGGTCGGTCGAGGTGAGTATACGGATAA,2.4,3.1,3.3,0.728,2.47,5.04,0.386,2.25,0.0425
AGAATGAGGTTACCAAATATCAGGGAAACGCTTG,0.779,1.91,1.86,1.24,2.52,2.67,0.824,1.34,0.512
GCTTGTAGATCAAGGTTAAGAAGGACTAAGCTAA,0.182,0.382,0.268,-0.0285,0.716,1.18,-0.165,0.438,-0.0273
CCTACTGGGCCATTCAGGGGTCATTGATCATATG,3.95,4.69,3,0.56,5.5,3.31,0.962,4.82,4.05
GCATATAGGTAATACAAGGTGAAAGGCCGATTGT,1.08,0.593,0.747,0.113,0.895,4.07,0.753,0.402,0.114
CCTACTGGGCCAAGGTCATTGATCAGTCAAAGCA,3.43,3.59,2.83,1.19,3.08,3.49,2.36,3.15,2.15
CCTACTGTGCCAAAGGTCATTGATTCCAATGCTC,4.59,5.61,5.21,2.09,6.46,3.46,1.72,5.13,3.37
AGAACGAGGGCCATGAGTTGATAGCACGGGTGGC,0.111,0.395,0.308,-0.019,0.448,-0.138,-0.79,0.196,0.371
CATACAGGGTCAGTTAGGCCAGAGTAGGGACGGC,2.87,3.61,3.84,1.68,2.94,2.77,1.04,3.05,1.69
CGAACTAGTTCAGAACAGGACAGTGAAGGATGAT,0.329,0.335,0.706,1.18,0.233,1.8,-0.53,-0.0284,0.226
CCGACTGGGGCTGAAAGGTTACCATACCATCCGG,1.92,1.33,0.724,-0.859,1.75,0.974,-0.189,0.343,-0.252

Sequence,PBM binding z-score [1],PBM binding z-score [2],PBM binding z-score [3],PBM binding z-score [4],PBM binding z-score [5],PBM binding z-score [6],PBM binding z-score [7],PBM binding z-score [8],PBM binding z-score [9]
TCTTGTAGATCAAGAGAGGTTAAGAAAGTGCGCT,0.846,0.415,0.178,0.14,1.21,2.27,-0.932,1.77,0.194
TCATATAGGTAAAAGATGAAAGTCGGTGTGGTAA,-0.433,0.301,0.223,1.73,0.923,0.0309,0.103,0.912,-0.0575
ATATGTAGGTTATCGCGTCATTCAGTTTGCGCAT,0.515,0.647,0.634,0.806,1.03,0.388,0.235,0.798,0.254
ATCTCTAGGTAACAAGTTCAGTGCAAGAGAGGAC,1.96,1.28,1.46,0.886,0.703,2.19,1.03,1.79,3.19
CGTCCAAGGTCAATGGTCAGTGAAGAGATGACGG,4.04,5.46,6.07,3.36,4.67,3.6,2.11,3.55,2.25
AGAATGAGGTTAAGACCAGGGAAACAGAATACAT,1.01,1.97,1.33,0.973,2.47,2.48,0.691,1.03,0.514
CCTACTGGGCCAAAAAAGTCATTGATGCCGATAA,-0.0259,-0.155,0.0325,-0.134,-0.184,-0.184,-0.612,-0.174,-0.687
CCAGACAGGTGGAAGGTAACTCAGTCTGGTACGC,0.0116,-0.129,-0.15,-0.527,0.236,-0.18,-0.144,-0.365,-0.0329
AGAACGAGGGCACGCTGAGTTGATAGAAGAGTAG,1.17,1.97,2.31,1.83,1.29,1.91,-0.0196,2.26,1.72
GCTTACGCGTCAAAGGTTATAGCATGAATAGAAT,0.965,1.43,0.64,0.189,3.35,1.65,-0.774,1.12,-0.203
CCGACTGTGGCATAAGGTTACCATAAGCCAGCCC,1.24,0.6,0.353,0.486,0.923,2.37,1.7,0.153,-0.189
AGAATGAGGTTAAGATCAAGGAAACAGAATACAT,0.789,2.02,1.57,1.13,2.68,2.39,0.555,1.09,0.551
CCGACTGGGGAAAAGGTTACCATACTCAGTACGA,1.79,1.37,0.901,0.237,1.86,1.05,-0.101,0.397,0.0305
TCTAGAAGGCCAGAGGGTCACTCAAGAGGTACGG,3.16,3.17,2.72,0.844,3.03,1.75,-0.0793,2.05,0.435
TATACAGGGTCAAACGCCAGAGTACGAATGTCGA,3.44,5.93,5.27,3.62,6.88,3.56,0.861,5,4.28
CCTAGCAGGCCAATCTGGGTCGCTCAAGGCTTGA,0.548,0.673,-0.21,-0.847,0.755,2.75,-0.707,0.301,-0.559
GCAGACATGTGAAACGCAGGTAACTCAGGGTGGC,-0.931,-0.194,-0.391,-0.691,-0.0899,0.4,-0.871,-0.478,-1.27
CCTTACGGGCCACTCCAGGTTATAGCATCGGAGT,0.457,0.099,0.515,-0.62,-0.0369,2.62,0.204,-0.25,0.0382
ATCGAAAGGTCGACGAGGTGACTATACACCGTTT,3.13,4.44,4.48,1.17,5.08,3.95,1.27,,1.11
CAAACTAGGTCCAGAGGTCAAAGTCCGCTTCCCG,4.66,5.31,4.62,2.53,6.34,3.75,1.72,5.14,4.18
CCTCGGAGGACAAAAGGTCAGAGCTGTCCGCTTT,5.18,6.04,5.86,0.812,4.67,3.07,0.53,3.17,0.674
ATACCAAGGTGATCGTGTGGTCGTTGATACTAAC,0.584,0.298,0.273,0.0966,0.296,0.959,0.536,0.0148,0.0513
CGAACTAGGTCAGAACTGGACAGTGAAGGATGAT,1.62,2.49,3.05,0.459,1.3,1.13,-0.298,0.181,0.221
ATCTCTAGGTAAGACTAAGTTCAGTGAAGAACGC,1.85,0.933,0.697,0.96,0.46,1.34,0.876,1.7,2.25
ACGTACGGGTCAACGAGGTTATAGCACGCGTATA,3.58,5.69,5.07,2.07,6.3,4,0.75,7.49,3.93
ATCCAAAGGTCGACGAGGTGAGTATACACCGTTT,3.09,4.27,4.1,1.22,4.44,3.66,1.12,5.23,0.772
